Experimental findings from PubChem BioAssay (NCI) are described below.

Assay [1] is described as follows: NCI Yeast Anticancer Drug Screen. Data for the rad50 strain (AID 155).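 Also: 0% = growth of vehicle-only cultures of the same strain.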 Conditions: S. cerevisiae rad50 strain growth inhibition, stronger effect = higher value. An outline of the steps:
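Vehicle-treated cultures provide the reference for the growth inhibition reported for compound-exposed, repair-deficient yeast.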

A short description of assay [2]: NCI Yeast Anticancer Drug Screen. Data for the mec2-1 strain (AID 157). Conditions: S. cerevisiae mec2-1 strain, stronger effect = higher value. An outline of the steps:
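Mutant yeast (mec2-1) grown with compound; growth inhibition relative to vehicle control reported.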

The nature of assay [3]: NCI Yeast Anticancer Drug Screen. Data for the sgs1 mgt1 strain (AID 161).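 Also: 0% = growth of cultures given vehicle only.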 To be noted: S. cerevisiae sgs1 mgt1 strain, stronger effect = higher value. Put shortly:
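This yeast growth screen uses a strain with defined DNA-repair lesions; compound-treated growth is compared with vehicle-treated growth.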

Assay [4] is described as follows: NCI Yeast Anticancer Drug Screen. Data for the cln2 rad14 strain (AID 165).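 Also: 0% = growth equal to vehicle treated cultures.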 Conditions: S. cerevisiae cln2 rad14 strain, stronger effect = higher value. An outline of the steps: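 Readout is yeast growth inhibition versus vehicle-treated controls, using a strain with cln2 and rad14 alterations exposed to compound.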
A short description of assay [5]: NCI Yeast Anticancer Drug Screen. Data for the bub3 strain (AID 167). To be noted: S. cerevisiae bub3 mutant strain, stronger effect = higher value. An outline of the steps: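 Mutant yeast screening strain plus compound; vehicle-treated cultures serve as the 0% inhibition reference.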
A short description of assay [6]: NCI Yeast Anticancer Drug Screen. Data for the mlh1 rad18 strain (AID 175). To be noted: S. cerevisiae mlh1 rad18 strain growth inhibition, stronger effect = higher value. Put shortly: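 Genetically defined yeast (DNA repair-deficient) exposed to compounds; growth inhibition determined relative to vehicle.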
The mark [7] stands for this setting: at 5.0 µM (retest, dose inferred, filed as 0.5).
[8] abbreviates: at 50.0 µM (retest, dose inferred, filed as 5.0).

Molecules are shown by their SMILES. About 79,000 compounds went through this panel and 15% of them were active in at least one assay; those are over-represented in the sample as a whole. Values without a mark were called inactive. The source made the active and inactive calls. Rule as the data show it: active = growth inhibition above about 70%; inactive = the rest.

On to `CC[CH2][Pb]([CH2]CC)([CH2]CC)[NH]S(=O)(=O)c1ccc(C)cc1`, for which the growth inhibition is 99% (active) in assay [1] (setting [7]); 99% (active) in assay [1] (setting [8]); 99.5% (active) in assay [1] (at 50.0 µM); 99% (active) in assay [2] (setting [7]); 100% (active) in assay [2] (setting [8]); 99.7% (active) in assay [2] (at 50.0 µM). Besides, the growth inhibition is 99% (active) in assay [3] (setting [7]); 99% (active) in assay [3] (setting [8]); 99.6% (active) in assay [3] (at 50.0 µM); 98% (active) in assay [4] (setting [7]); 99% (active) in assay [4] (setting [8]); 97.9% (active) in assay [4] (at 50.0 µM). Further, the growth inhibition in assay [5] (setting [7]) was 100% (active); in assay [5] (setting [8]), 100% (active); in assay [5] (at 50.0 µM) it was 99.5% (active); in assay [6] (setting [7]), 99% (active); in assay [6] (setting [8]), 100% (active); in assay [6] (at 50.0 µM), 99.5% (active).
In the case of `COc1ccc(NN=O)nc1`, the growth inhibition in assay [1] (setting [7]) is 21%; in assay [1] (setting [8]) it was 16%; in assay [1] (at 50.0 µM), 31.9%; in assay [2] (setting [7]) it was 8%; in assay [2] (setting [8]) it was 17%; in assay [2] (at 50.0 µM), -2.2%. Further, the growth inhibition in assay [3] (setting [7]) was 18%; in assay [3] (setting [8]), 23%; in assay [3] (at 50.0 µM) it was -20.9%; in assay [4] (setting [7]), 7%; in assay [4] (setting [8]), 24%; in assay [4] (at 50.0 µM), -18.6%. For the same molecule, the growth inhibition in assay [5] (setting [7]) is 20%; in assay [5] (setting [8]) it was 22%; in assay [5] (at 50.0 µM) it was -22.4%; in assay [6] (setting [7]) it was 20%; in assay [6] (setting [8]), 29%; in assay [6] (at 50.0 µM), 3.95%.
Consider `C[C@@H](O)[C@H]1/C=C/C=C\C(=O)O[C@@H]2C[C@H]3O[C@@H]4[C@@H]5OC5(C)CCC4(COC(=O)[C@H]4O[C@]4(C)[C@@H](O)CO1)[C@]2(C)[C@]31CO1` (some centres not stated), for which the growth inhibition in assay [1] (setting [7]) was 26%; in assay [1] (setting [8]), 95% (active); in assay [1] (at 50.0 µM), 91.4% (active); in assay [2] (setting [7]) it was 24%; in assay [2] (setting [8]) it was 87% (active); in assay [2] (at 50.0 µM), 92.5% (active). Also, the growth inhibition in assay [3] (setting [7]) is 44%; in assay [3] (setting [8]), 96% (active); in assay [3] (at 50.0 µM), 92% (active); in assay [4] (setting [7]), 42%; in assay [4] (setting [8]) it was 96% (active); in assay [4] (at 50.0 µM), 90.4% (active). Besides, the growth inhibition in assay [5] (setting [7]) was 31%; in assay [5] (setting [8]), 93% (active); in assay [5] (at 50.0 µM), 91% (active); in assay [6] (setting [7]), 28%; in assay [6] (setting [8]), 97% (active); in assay [6] (at 50.0 µM), 90.2% (active).
Consider `O=S(=O)(F)c1ccc(Cl)cc1`, for which the growth inhibition in assay [1] (setting [7]) was 22%; in assay [1] (setting [8]) it was 97% (active); in assay [1] (at 50.0 µM), 85.5% (active); in assay [2] (setting [7]), 4%; in assay [2] (setting [8]), 84% (active); in assay [2] (at 50.0 µM) it was 20.9%. Besides, the growth inhibition in assay [3] (setting [7]) is 9%; in assay [3] (setting [8]) it was 92% (active); in assay [3] (at 50.0 µM), 82.3% (active); in assay [4] (setting [7]), 3%; in assay [4] (setting [8]), 90% (active); in assay [4] (at 50.0 µM) it was 49.7%. In addition, the growth inhibition in assay [5] (setting [7]) was 12%; in assay [5] (setting [8]) it was 97% (active); in assay [5] (at 50.0 µM) it was 70.9% (active); in assay [6] (setting [7]) it was 13%; in assay [6] (setting [8]), 98% (active); in assay [6] (at 50.0 µM), 90.8% (active).
For `C1=C[N-]c2c3c(ccc2=C1)=CC=C[N-]3.C1=C[N-]c2c3c(ccc2=C1)=CC=C[N-]3.F[P-](F)(F)(F)(F)F.[Cu+2]`, the growth inhibition in assay [1] (setting [7]) is 56%; in assay [1] (setting [8]), 98% (active); in assay [1] (at 50.0 µM), 99.3% (active); in assay [2] (setting [7]), 52%; in assay [2] (setting [8]) it was 99% (active); in assay [2] (at 50.0 µM) it was 99.5% (active). The growth inhibition in assay [3] (setting [7]) is 47%; in assay [3] (setting [8]) it was 99% (active); in assay [3] (at 50.0 µM), 99.5% (active); in assay [4] (setting [7]), 51%; in assay [4] (setting [8]), 98% (active); in assay [4] (at 50.0 µM), 98.8% (active). For the same molecule, the growth inhibition in assay [5] (setting [7]) was 48%; in assay [5] (setting [8]) it was 99% (active); in assay [5] (at 50.0 µM) it was 99.2% (active); in assay [6] (setting [7]), 53%; in assay [6] (setting [8]), 99% (active); in assay [6] (at 50.0 µM), 99.1% (active).
With `CCCCCCCCCCCCCC(=O)O[C@H]1CC[C@H](NC(=O)[C@H](OC)[C@H](O)[C@@H](O)[C@H](O)/C=C/C(C)C)C(=O)NC1`, the growth inhibition in assay [1] (setting [7]) is -1%; in assay [1] (setting [8]) it was 93% (active); in assay [1] (at 50.0 µM) it was 88.1% (active); in assay [2] (setting [7]), 4%; in assay [2] (setting [8]), 96% (active); in assay [2] (at 50.0 µM) it was 87.4% (active). For the same molecule, the growth inhibition in assay [3] (setting [7]) is -2%; in assay [3] (setting [8]), 92% (active); in assay [3] (at 50.0 µM) it was 89.5% (active); in assay [4] (setting [7]), 11%; in assay [4] (setting [8]), 93% (active); in assay [4] (at 50.0 µM), 71.5% (active). Moreover, the growth inhibition was 4% in assay [5] (setting [7]); 96% (active) in assay [5] (setting [8]); 92.2% (active) in assay [5] (at 50.0 µM); -1% in assay [6] (setting [7]); 94% (active) in assay [6] (setting [8]); 85.6% (active) in assay [6] (at 50.0 µM).
Consider `c1cc[c]([Pb]([S]c2nc3ccccc3[nH]2)([c]2ccccc2)[c]2ccccc2)cc1`, for which the growth inhibition in assay [1] (setting [7]) was 99% (active); in assay [1] (setting [8]) it was 99% (active); in assay [1] (at 50.0 µM), 91.4% (active); in assay [2] (setting [7]), 100% (active); in assay [2] (setting [8]), 99% (active); in assay [2] (at 50.0 µM) it was 92.7% (active). The growth inhibition is 99% (active) in assay [3] (setting [7]); 99% (active) in assay [3] (setting [8]); 92.2% (active) in assay [3] (at 50.0 µM); 99% (active) in assay [4] (setting [7]); 99% (active) in assay [4] (setting [8]); 91.8% (active) in assay [4] (at 50.0 µM). For the same molecule, the growth inhibition in assay [5] (setting [7]) is 99% (active); in assay [5] (setting [8]), 99% (active); in assay [5] (at 50.0 µM), 91.3% (active); in assay [6] (setting [7]), 99% (active); in assay [6] (setting [8]), 99% (active); in assay [6] (at 50.0 µM) it was 90.3% (active).
On to `CN=C(N)N/N=C(\C)c1ccc2sc3ccc(/C(C)=N/NC(N)=NC)cc3c2c1`, for which the growth inhibition in assay [1] (setting [7]) was 49%; in assay [1] (setting [8]) it was 55%; in assay [1] (at 50.0 µM) it was 74.7% (active); in assay [2] (setting [7]), -4%; in assay [2] (setting [8]), -2%; in assay [2] (at 50.0 µM), 24.5%. For the same molecule, the growth inhibition is 23% in assay [3] (setting [7]); 14% in assay [3] (setting [8]); 13% in assay [3] (at 50.0 µM); 17% in assay [4] (setting [7]); 7% in assay [4] (setting [8]); 20.8% in assay [4] (at 50.0 µM). Also, the growth inhibition was 24% in assay [5] (setting [7]); 20% in assay [5] (setting [8]); -8.5% in assay [5] (at 50.0 µM); 14% in assay [6] (setting [7]); 17% in assay [6] (setting [8]); 30.2% in assay [6] (at 50.0 µM).
Turning to `COc1ccc(CC2C(=O)NC(C)C(=O)N(C)C3C(=O)N(C)C(Cc4ccc(O)c(c4)Oc4ccc(cc4)C3O)C(=O)NC(C)C(=O)NC(C)C(=O)N2C)cc1` (configuration not stated) (tested in a mixture with another compound), the growth inhibition in assay [1] (setting [7]) was 31%; in assay [1] (setting [8]), 99% (active); in assay [1] (at 50.0 µM), 83.2% (active); in assay [2] (setting [7]) it was 28%; in assay [2] (setting [8]), 100% (active); in assay [2] (at 50.0 µM) it was 78% (active). The growth inhibition in assay [3] (setting [7]) is 37%; in assay [3] (setting [8]), 99% (active); in assay [3] (at 50.0 µM) it was 86.3% (active); in assay [4] (setting [7]) it was 41%; in assay [4] (setting [8]), 98% (active); in assay [4] (at 50.0 µM), 78.5% (active). In addition, the growth inhibition in assay [5] (setting [7]) was 34%; in assay [5] (setting [8]), 99% (active); in assay [5] (at 50.0 µM), 83.3% (active); in assay [6] (setting [7]), 32%; in assay [6] (setting [8]) it was 98% (active); in assay [6] (at 50.0 µM) it was 69.3%.
